5 compounds from PubChem BioAssay can be followed below.

Test [1] is described as follows: yeast TOR pathway RPL19A-GFP modulators, primary screen, cell-based, S. cerevisiae, multiplex flow cytometry (AID 1862; in the data active means percent of DMSO control GFP below about 86%;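 further: lower values mimic rapamycin by blocking the RPL19A rise seen in DMSO cells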). Particulars: S. cerevisiae RPL19A-GFP strain, flow cytometry fluorescence, 3 h; at 10 µM; stronger effect = lower value. For orientation: A flow cytometer gives signals particle by particle.
Test [2] is described as follows: modulators of CIT2-GFP expression in yeast, primary screen, S. cerevisiae, GFP fusion, multiplex flow cytometry (AID 1870;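 active means percent response above a set limit, the screen-wide mean plus 3 SD, cut at about 130% in these data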;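 further: barcoded CIT2-GFP strain pooled with four other GFP strains with rapamycin as positive control; median GFP fluorescence per well over plate mean of DMSO wells so 100% = DMSO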). Particulars: 3 h, at 10 µM, stronger effect = higher value.
Test [3] is described as follows: modulators of LAP4-GFP expression in yeast, primary screen, S. cerevisiae, multiplex flow cytometry (AID 1873;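 active means GFP signal, as percent of the solvent control, above the screen mean plus 3 SD, about 149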). Conditions: 3 h, at 10 µM, stronger effect = higher value.
Test [4] is described as follows: inhibitors of CD8+ T cell-vesicle binding, pilot screen, LFA-1/ICAM-1 modulator project, MLPCN validation set, flow cytometry (AID 2523;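 active means response below a set limit, under 55% cells CD8-positive and vesicle-bound, and CD8 cells' 90th-percentile brightness under 279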;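 on vesicle binding response: mean PE anti-B7-1 fluorescence of CD8+ cells relative to row control; 100% = QL9-loaded vesicles with DMSO vehicle in the same plate row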). Conditions: 2C mouse CD8+ T cells, at 7 µM, stronger effect = lower value; double positive events: measured here: CD8+/vesicle+ event percentage.
Test [5] deals with Integrin beta-1 (Homo sapiens) + Integrin alpha-4 (Homo sapiens) (UniProt P13612+P05556). As to the kind of experiment: inhibition of HUTS-21 binding to VLA-4, pilot screen, VLA-4 allosteric modulator project, U937 cells, HUTS-21 mAb, flow cytometry, validation set (AID 2674;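 active means inhibition above 50%, about 3 SD of the validation set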;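 further: antibody binding induced by the VLA-4 ligand LDV present at three times its Kd; 0% = LDV ligand with antibody and no compound and 100% = antibody without LDV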). Particulars: HUTS-21 LIBS mAb binding, at 6.7 µM, stronger effect = higher value.
The nature of test [6]: superoxide lowering in aged yeast cells, pilot screen, validation compound set (AID 2706;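 active means superoxide response below 65% of plate, a cut near 3 SD across the whole screen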;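 further: yeast exposed to compound for one week at 30 degrees C before staining; 100% = mean of all compound wells on the same plate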). Particulars: S. cerevisiae aging, superoxide DHE fluorescence; at 10 µM; stronger effect = lower value.
For test [7], the target named is Beta-adrenergic receptor kinase 1 (Homo sapiens) (UniProt P25098). As to the kind of experiment: GRK2 binders displacing RNA aptamer, biochemical, validation, human GRK2, bead flow cytometry (AID 488806;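 active means aptamer binding inhibition above 30%, about 3 SD of noise from non-fluorescent compounds; inactive means inhibition at or below 30%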). Particulars: bead-bound GRK2, FAM-aptamer displacement, at 10 µM, stronger effect = higher value.
Sequence of Beta-adrenergic receptor kinase 1 (Homo sapiens) (P25098 whole entry, looked up): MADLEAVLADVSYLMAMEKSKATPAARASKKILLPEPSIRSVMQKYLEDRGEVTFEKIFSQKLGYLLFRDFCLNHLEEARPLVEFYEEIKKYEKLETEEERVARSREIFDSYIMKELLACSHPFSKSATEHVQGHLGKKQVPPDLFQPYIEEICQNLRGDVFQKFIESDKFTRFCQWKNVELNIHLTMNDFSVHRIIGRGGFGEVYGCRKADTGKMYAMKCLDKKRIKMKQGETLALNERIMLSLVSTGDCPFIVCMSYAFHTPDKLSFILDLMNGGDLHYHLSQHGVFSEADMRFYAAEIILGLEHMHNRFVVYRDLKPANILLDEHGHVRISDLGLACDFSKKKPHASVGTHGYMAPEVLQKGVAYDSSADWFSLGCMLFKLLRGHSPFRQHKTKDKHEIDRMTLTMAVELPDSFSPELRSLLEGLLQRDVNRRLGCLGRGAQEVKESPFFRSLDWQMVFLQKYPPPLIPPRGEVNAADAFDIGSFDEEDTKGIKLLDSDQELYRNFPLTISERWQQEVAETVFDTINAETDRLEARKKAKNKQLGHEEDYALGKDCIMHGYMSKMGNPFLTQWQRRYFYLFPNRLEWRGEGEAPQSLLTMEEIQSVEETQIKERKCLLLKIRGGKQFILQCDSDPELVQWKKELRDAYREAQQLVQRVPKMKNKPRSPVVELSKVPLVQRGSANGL
The target of test [8] is Beta-2 adrenergic receptor (Homo sapiens) (UniProt P07550). As to the kind of experiment: beta2AR agonists driving receptor internalization, pilot screen, cell-based, FAP fluorogen, flow cytometry, validation set (AID 504459;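 active means percent response above 42, roughly 3 SD of non-fluorescent test compounds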;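 further: agonist-driven loss of surface beta2AR via internalization measured by FAP dye flow cytometry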). Particulars: Am2.2-beta2AR cells, FAP surface receptor flow cytometry; at 10 µM; stronger effect = higher value.
Sequence of Beta-2 adrenergic receptor (Homo sapiens) (P07550 whole entry, looked up): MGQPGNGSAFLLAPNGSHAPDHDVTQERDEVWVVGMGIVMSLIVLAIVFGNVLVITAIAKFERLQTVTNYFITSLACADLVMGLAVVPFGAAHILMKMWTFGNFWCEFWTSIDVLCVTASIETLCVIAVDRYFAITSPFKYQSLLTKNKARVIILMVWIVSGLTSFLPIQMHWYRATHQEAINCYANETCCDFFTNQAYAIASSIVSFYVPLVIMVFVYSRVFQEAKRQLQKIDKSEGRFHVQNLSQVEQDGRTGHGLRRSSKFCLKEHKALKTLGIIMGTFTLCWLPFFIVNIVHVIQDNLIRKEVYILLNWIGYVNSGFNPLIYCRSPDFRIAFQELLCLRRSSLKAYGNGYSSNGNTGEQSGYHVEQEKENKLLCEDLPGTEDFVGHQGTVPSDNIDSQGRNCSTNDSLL
The target of test [9] is AP-2 complex subunit beta (Homo sapiens) (UniProt P63010). As to the kind of experiment: inhibitors of arrestin peptide binding to AP2, pilot screen, biochemical, validation set, GST-AP2 beads, flow cytometry (AID 504541;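 active means inhibition above 54%, about 3 SD of non-fluorescent compounds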;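 further: AP2 carries R879A mutation and is captured from E. coli lysate; bead-bound FITC arrestin peptide fluorescence measuring arrestin peptide binding to AP2; 0% = DMSO wells and 100% = excess unlabeled arrestin peptide control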). Conditions: FITC arrestin peptide, at 10 µM, stronger effect = higher value.
Sequence of AP-2 complex subunit beta (Homo sapiens) (P63010 whole entry, looked up, one chain of several): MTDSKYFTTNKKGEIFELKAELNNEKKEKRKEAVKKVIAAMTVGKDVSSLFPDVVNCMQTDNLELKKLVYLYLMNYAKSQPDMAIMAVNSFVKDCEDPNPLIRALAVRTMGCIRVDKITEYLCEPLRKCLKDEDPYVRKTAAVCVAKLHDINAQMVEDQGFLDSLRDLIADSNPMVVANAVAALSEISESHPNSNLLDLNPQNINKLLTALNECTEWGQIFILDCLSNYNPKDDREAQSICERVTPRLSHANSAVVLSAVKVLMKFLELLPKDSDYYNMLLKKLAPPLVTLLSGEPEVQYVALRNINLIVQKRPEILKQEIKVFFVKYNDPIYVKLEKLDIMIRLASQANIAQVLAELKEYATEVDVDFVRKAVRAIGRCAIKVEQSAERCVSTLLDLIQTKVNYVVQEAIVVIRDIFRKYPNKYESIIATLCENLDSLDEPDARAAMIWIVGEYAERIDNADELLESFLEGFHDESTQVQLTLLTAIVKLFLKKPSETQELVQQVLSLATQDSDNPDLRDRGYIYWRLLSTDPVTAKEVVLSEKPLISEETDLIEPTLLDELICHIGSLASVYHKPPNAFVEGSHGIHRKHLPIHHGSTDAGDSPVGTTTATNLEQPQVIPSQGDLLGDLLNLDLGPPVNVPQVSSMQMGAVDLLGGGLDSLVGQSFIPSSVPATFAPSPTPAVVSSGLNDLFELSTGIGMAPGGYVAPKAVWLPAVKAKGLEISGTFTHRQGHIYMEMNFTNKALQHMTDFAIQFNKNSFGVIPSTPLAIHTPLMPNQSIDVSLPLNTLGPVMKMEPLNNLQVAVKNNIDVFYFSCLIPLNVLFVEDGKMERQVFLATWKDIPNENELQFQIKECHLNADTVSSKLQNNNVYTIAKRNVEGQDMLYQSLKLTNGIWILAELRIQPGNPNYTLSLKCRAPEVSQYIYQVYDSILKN
Test [10] can be described thus: yeast V-ATPase proton transport modulators, S. cerevisiae, pHLuorin, HTS validation (AID 504600; in the data active means response above about 15%;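 further: plate controls were DMSO for no effect and reference compound for full effect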). Particulars: S. cerevisiae pHLuorin cytosolic pH, at 10 µM, stronger effect = higher value.
The subject of test [11] is anti-desmoglein-3 scFv antibody binding to human DSG3. As to the kind of experiment: inhibitors of anti-DSG3 scFv binding to DSG3, pilot screen, biochemical, validation compound set, bead-based, flow cytometry (AID 588368;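 active means binding below the plate cutoff, the plate median minus 3 SD, with a reading above zero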;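 further: signal is the median channel fluorescence of bead-bound GFP antibody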). Conditions: Protein G beads, DSG3-Fc, scFv-GFP binding, at 10 µM, stronger effect = lower value.
Test [12] relates to Botulinum neurotoxin type F light chain protease (Clostridium botulinum). As to the kind of experiment: Botulinum neurotoxin type F light chain protease inhibition, multiplex microsphere flow cytometry, validation set (AID 588459). Conditions: multiplex microsphere protease substrate cleavage assay, at 10 µM, stronger effect = higher value.
The target of test [13] is Botulinum neurotoxin type A (Clostridium botulinum) (UniProt P0DPI0). As to the kind of experiment: BoNT/A light chain protease inhibitors, biochemical, multiplex microsphere flow cytometry, validation set (AID 588460). Particulars: at 10 µM, stronger effect = higher value.
Sequence of Botulinum neurotoxin type A (Clostridium botulinum) (P0DPI0 whole entry, looked up): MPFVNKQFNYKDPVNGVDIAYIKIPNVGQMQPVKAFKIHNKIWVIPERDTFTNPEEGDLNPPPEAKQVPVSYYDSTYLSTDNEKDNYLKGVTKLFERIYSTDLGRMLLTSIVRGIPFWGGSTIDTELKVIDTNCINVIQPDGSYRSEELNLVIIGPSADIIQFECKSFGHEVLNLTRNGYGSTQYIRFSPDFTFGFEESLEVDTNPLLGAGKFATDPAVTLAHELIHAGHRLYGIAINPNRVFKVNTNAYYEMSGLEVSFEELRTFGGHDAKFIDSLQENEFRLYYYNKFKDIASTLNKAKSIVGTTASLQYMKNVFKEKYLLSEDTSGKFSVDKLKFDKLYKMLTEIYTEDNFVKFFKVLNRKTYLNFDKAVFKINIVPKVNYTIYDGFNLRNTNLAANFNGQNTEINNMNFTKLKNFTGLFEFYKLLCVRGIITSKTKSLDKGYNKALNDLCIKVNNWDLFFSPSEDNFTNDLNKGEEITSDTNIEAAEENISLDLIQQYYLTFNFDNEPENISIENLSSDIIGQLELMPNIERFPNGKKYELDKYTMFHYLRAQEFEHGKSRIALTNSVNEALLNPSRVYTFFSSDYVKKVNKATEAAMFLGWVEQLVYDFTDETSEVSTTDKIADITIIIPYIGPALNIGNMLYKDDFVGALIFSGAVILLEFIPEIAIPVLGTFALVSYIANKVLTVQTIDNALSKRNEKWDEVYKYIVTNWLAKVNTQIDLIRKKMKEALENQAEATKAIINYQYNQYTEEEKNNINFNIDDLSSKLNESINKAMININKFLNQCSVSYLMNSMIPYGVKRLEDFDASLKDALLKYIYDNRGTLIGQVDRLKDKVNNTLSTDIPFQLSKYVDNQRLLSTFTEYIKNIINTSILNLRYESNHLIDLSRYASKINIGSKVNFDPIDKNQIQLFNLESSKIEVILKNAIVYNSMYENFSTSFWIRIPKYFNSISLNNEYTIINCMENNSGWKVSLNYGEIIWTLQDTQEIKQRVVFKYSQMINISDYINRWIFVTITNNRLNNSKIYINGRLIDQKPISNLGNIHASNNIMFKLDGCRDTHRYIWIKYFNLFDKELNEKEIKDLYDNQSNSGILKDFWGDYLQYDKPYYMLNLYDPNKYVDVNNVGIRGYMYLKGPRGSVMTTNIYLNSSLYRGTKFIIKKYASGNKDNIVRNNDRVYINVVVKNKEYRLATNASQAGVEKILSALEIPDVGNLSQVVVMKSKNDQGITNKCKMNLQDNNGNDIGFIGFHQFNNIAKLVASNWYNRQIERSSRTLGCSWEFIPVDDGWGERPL
Test [14] addresses Lethal factor (Bacillus anthracis) (UniProt P15917). As to the kind of experiment: Lethal factor protease inhibitors, Bacillus anthracis, multiplex microsphere cleavage assay, validation set (AID 588461). Particulars: flow cytometry, at 10 µM, stronger effect = higher value.
The target of test [15] is ATP-binding cassette sub-family B member 6 (Homo sapiens) (UniProt Q9NP58). As to the kind of experiment: ABCB6 transporter inhibitors, pilot screen, K562-ABCB6 cells, flow cytometry, validation set (AID 588550;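 active means inhibition above the screen-wide mean plus 3 SD, about 51%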;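 further: 0% = DMSO wells and 100% = benzethonium chloride 70 µM positive control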). Conditions: K562-ABCB6 porphyrin accumulation, 1 h, at 10 µM, stronger effect = higher value.
Sequence of ATP-binding cassette sub-family B member 6 (Homo sapiens) (Q9NP58 whole entry, looked up): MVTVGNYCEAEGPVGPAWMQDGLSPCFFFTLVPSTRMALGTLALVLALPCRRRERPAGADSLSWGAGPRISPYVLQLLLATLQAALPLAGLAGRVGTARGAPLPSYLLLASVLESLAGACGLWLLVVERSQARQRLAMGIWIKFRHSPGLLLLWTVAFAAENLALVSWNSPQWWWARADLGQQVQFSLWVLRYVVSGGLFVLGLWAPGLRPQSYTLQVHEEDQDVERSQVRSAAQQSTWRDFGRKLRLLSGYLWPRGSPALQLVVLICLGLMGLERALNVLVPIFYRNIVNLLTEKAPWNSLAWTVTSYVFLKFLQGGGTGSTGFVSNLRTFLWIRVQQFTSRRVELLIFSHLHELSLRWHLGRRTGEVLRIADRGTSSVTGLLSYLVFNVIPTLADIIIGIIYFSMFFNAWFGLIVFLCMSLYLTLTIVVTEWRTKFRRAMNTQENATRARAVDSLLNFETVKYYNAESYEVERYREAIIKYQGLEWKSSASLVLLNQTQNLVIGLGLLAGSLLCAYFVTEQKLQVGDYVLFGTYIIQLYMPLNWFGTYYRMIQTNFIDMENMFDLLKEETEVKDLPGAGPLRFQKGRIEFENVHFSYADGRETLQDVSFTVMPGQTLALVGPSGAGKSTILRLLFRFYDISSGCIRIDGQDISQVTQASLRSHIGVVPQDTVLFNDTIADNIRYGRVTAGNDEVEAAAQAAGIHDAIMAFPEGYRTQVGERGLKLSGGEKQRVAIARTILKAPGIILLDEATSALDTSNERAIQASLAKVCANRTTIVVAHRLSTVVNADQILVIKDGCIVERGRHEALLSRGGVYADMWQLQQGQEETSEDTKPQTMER
Test [16] in a line: promoters of myeloid differentiation in arrested cells, primary screen, cell-based, GFP/MAC1 double positive, flow cytometry, validation set (AID 588685;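 active means differentiation response of at least 50%, scaled between solvent and reference control, from cells with both markers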;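 further: compound exposure lasts four days before antibody staining and flow analysis; 0% = DMSO wells and 100% = 5 µM fulvestrant positive control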). Conditions: ER-HoxA9 marrow cells, stronger effect = higher value.
Test [17] in a line: inhibitors of fungal efflux pumps CDR1, CDR2, MDR1, pilot screen, validation compound set, multiplex, phenotypic (AID 588506;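 active means efflux inhibition above 0.42, the validation set average plus 4 SD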;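 further: Nile Red retained in cells so higher fluorescence means more efflux inhibition; 0 = negative control wells and 1 = enniatin B 25 µM full block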). Conditions: S. cerevisiae pump-expressing triplex, Nile Red efflux flow cytometry; at 10 µM; stronger effect = higher value.

Records with an inconclusive call do not appear. The source made the active and inactive calls. Unless noted, how the calls were made is not given here.

Sequence of Lethal factor (Bacillus anthracis) (P15917 whole entry, looked up): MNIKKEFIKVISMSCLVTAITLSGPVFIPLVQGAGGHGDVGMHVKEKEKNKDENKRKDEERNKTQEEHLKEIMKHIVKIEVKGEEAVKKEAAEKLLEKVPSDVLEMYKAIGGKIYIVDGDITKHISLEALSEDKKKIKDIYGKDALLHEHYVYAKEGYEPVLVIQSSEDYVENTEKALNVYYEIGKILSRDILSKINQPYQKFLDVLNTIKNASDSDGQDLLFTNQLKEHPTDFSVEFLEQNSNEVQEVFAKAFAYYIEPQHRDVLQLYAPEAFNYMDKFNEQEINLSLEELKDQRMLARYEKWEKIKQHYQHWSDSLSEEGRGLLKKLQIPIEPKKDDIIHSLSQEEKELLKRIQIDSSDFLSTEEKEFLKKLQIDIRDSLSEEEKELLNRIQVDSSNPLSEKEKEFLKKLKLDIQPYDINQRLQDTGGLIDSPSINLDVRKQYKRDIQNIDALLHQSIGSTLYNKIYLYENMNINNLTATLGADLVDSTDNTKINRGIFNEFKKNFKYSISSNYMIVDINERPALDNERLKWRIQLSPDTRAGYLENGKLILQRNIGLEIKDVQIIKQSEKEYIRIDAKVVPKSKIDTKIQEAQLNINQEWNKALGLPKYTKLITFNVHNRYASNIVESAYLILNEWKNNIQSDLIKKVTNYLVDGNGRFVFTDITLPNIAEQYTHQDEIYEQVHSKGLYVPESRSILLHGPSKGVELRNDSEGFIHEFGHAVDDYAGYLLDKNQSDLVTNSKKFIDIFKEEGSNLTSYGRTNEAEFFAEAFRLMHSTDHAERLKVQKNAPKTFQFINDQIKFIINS

As a reminder, the inhibition is the drop in the measured response relative to a control, in per cent. As to `C[C@@H]1O[C@@H](O[C@H]2C[C@@H](O)[C@]3(CO)[C@H]4[C@H](O)C[C@]5(C)[C@@H](C6=CC(=O)OC6)CC[C@]5(O)[C@@H]4CC[C@]3(O)C2)[C@H](O)[C@H](O)[C@H]1O`, the percent of DMSO control GFP in test [1] is 108% (inactive). Besides, the percent response of DMSO control in test [2] was 102% (inactive). For the same compound, the GFP response vs DMSO in [3] was 107% (inactive). The same compound registered a double positive events in [4] of 69%. The vesicle binding response in test [4] was 183% (inactive). In addition, the inhibition in [5] was 1.44% (inactive); in [9] it was -1.72% (inactive); in [12], 0.6% (inactive); in [13], -0.5% (inactive); in [14], 0.4% (inactive); in test [15], 4% (inactive). The superoxide response (% of plate) in [6] is 103% (inactive). Further, in test [7], the aptamer binding inhibition was 7% (inactive). In addition, the response in test [8] was -22.9% (inactive); in test [10], 0.97% (inactive). The binding (% of control) in [11] was 101% (inactive). Also, the differentiation response in [16] was 1.91% (inactive).
For `S=C1NCCN1`, the percent of DMSO control GFP in [1] is 99.1% (inactive). For the same compound, the percent response of DMSO control in test [2] was 97.9% (inactive). In addition, the GFP response vs DMSO in [3] was 102% (inactive). Moreover, the double positive events in test [4] was determined as 65.7%. Further, in [4], the vesicle binding response is 186% (inactive). For the same compound, the inhibition was 6.29% (inactive) in test [5], 24.8% (inactive) in test [9] and 14% (inactive) in test [15]. In addition, in test [6], the superoxide response (% of plate) is 98.2% (inactive). Further, the aptamer binding inhibition in test [7] is 3% (inactive). The response in test [10] was -0.28% (inactive). Also, the binding (% of control) in [11] is 98% (inactive). For the same compound, the efflux inhibition (fraction of control) in test [17] was 0.63 (active). Besides, the differentiation response in test [16] is -0.2% (inactive).
Regarding `CC[N+]1(C)CCCC(OC(=O)C(O)(c2ccccc2)c2ccccc2)C1` (stereo unspecified), the percent of DMSO control GFP in test [1] was 99% (inactive). The percent response of DMSO control in test [2] is 103% (inactive). Besides, in test [3], the GFP response vs DMSO was 103% (inactive). The double positive events in [4] stood at 61%. Moreover, in test [4], the vesicle binding response was 160% (inactive). In addition, the inhibition in [5] was 5.69% (inactive); in [9], -0.87% (inactive); in [12], 0.8% (inactive); in test [13], -0.6% (inactive); in [14] it was 8% (inactive); in test [15], 1% (inactive). Also, the superoxide response (% of plate) in test [6] is 96.5% (inactive). Further, the aptamer binding inhibition in test [7] is 4% (inactive). In addition, the response is -15.3% (inactive) in [8] and -0.49% (inactive) in test [10]. In test [11], the binding (% of control) was 107% (inactive). For the same compound, the efflux inhibition (fraction of control) in test [17] is 0.04 (inactive). For the same compound, in test [16], the differentiation response is -5.97% (inactive).
In the case of `C[C@H]1CCC[C@H](O)CCCCCc2cc(O)cc(O)c2C(=O)O1`, in test [1], the percent of DMSO control GFP was 104% (inactive). The percent response of DMSO control in [2] is 106% (inactive). Moreover, in [3], the GFP response vs DMSO is 87.3% (inactive). This compound also displayed a double positive events in test [4] of 52.7%. The vesicle binding response in test [4] is 191% (inactive). Further, the inhibition in test [5] was -7.7% (inactive); in test [9] it was -16.7% (inactive); in test [12], 0.3% (inactive); in test [13], -0.8% (inactive); in test [14], -4.3% (inactive); in test [15] it was 9% (inactive). The superoxide response (% of plate) in [6] was 106% (inactive). Further, in test [7], the aptamer binding inhibition was -4% (inactive). In addition, the response in test [10] is 3% (inactive). In addition, in test [11], the binding (% of control) is 106% (inactive). Moreover, in [17], the efflux inhibition (fraction of control) was -0.28 (inactive). The differentiation response in test [16] was -34.1% (inactive).
As for `CC[C@@H](CO)NC(=O)[C@@H]1C=C2c3cccc4c3c(cn4C)C[C@H]2N(C)C1`, the percent of DMSO control GFP in test [1] is 103% (inactive). Also, in [2], the percent response of DMSO control is 99.8% (inactive). In addition, the GFP response vs DMSO in test [3] was 90.3% (inactive). This compound showed a double positive events in test [4] of 59.1%. Moreover, the vesicle binding response in test [4] was 158% (inactive). For the same compound, the inhibition in test [5] is 8.15% (inactive); in test [9] it was 0.36% (inactive); in test [14] it was -6.6% (inactive); in test [15] it was 7% (inactive). The superoxide response (% of plate) in test [6] was 108% (inactive). Also, the aptamer binding inhibition in [7] is 2% (inactive). In addition, the response in [10] was -0.46% (inactive). Further, in [11], the binding (% of control) was 104% (inactive). Further, the efflux inhibition (fraction of control) in test [17] is 0.56 (active). The differentiation response in test [16] was 1.41% (inactive).
